Test results: ChEMBL document CHEMBL4513216, “Probing the Open Global Health Chemical Diversity Library for Multistage-Active Starting Points for Next-Generation Antimalarials” (ACS Infect Dis, 2020)
The whole screen tested about 65,000 compounds, of which about 2,100 (3.2%) showed an effect of 50% or more. The median lay at about -52%. For the sample, strong results were picked, then their nearest neighbours and some compounds at random.

tested on: Plasmodium falciparum; assay: Screen against P. falciparum Asexual Blood Stage (ABS), at 5uM; assay type: functional, Dd2; conditions: tested at 5 uM

Structure (SMILES)	INHIBITION
N[C@@H]1CCN(Cc2ccccc2CS(=O)(=O)c2ccccc2)C[C@H]1O	-23.3%
COc1ccc(C(NCc2cccc(C#N)c2)C(C)C)cc1 (centres undefined)	-11.2%
Cc1cc(C)nc(NCCC(=O)NCCn2ccnc2C)n1	-55.9%
Cc1cc2n(n1)CC(CNC1CCN(Cc3ccccn3)CC1)CN2 (centres undefined)	-50.7%
Cn1ccnc1CN1CCCN(C(=O)CC(C2CC2)C2CC2)CC1	-16.7%
CC(C)(C)c1ccc(-n2ncc3c2CCCC3N)cc1 (centres undefined)	31.8%
Cc1ccc(CN2CC[C@@]3(O)CCN(S(=O)(=O)N(C)C)C[C@H]3C2)cc1C	53.6%
Cc1cccc(NC2CCN(C(=O)Nc3ccc(F)c(F)c3)CC2)n1	-20.3%
CC(C)c1nc(CN2CCCC2Cn2cncn2)no1 (centres undefined)	-59.5%
COc1ccc(Oc2ncccc2C(F)(F)F)cc1CN1CCCC1	32.5%
CCOC(=O)N1CCc2ccccc2C12CCNCC2	54.6%
Cc1nnc(C2CCN(C(=O)c3ccc4nccnc4c3)CC2)s1	-22.7%
O=C(c1cocn1)N1C[C@H]2CCC[C@@]2(COc2ccccn2)C1	52.1%
O=C(Cn1ccc(-c2ccccc2)n1)N1CCN(C(=O)C2CC2)CC1	-54.1%
CNC(=O)c1ccc(CN2CCN(C3=NCC(C)(C)S3)CC2)cc1	-92%
Cc1ccc(C)n1C(C)C(=O)N1CCCN(Cc2cscn2)CC1 (centres undefined)	-16.5%
CC(C)NC(=O)C1(CC2CC(c3ccc(F)cc3)=NO2)CCNCC1 (centres undefined)	-90.4%
Cc1ccc(-c2noc(CN3CCn4c(nnc4C4CC4)C3)n2)cc1	-44.9%
CN(C)CC(C)(C)CN1CCC(c2ccnc(-c3cccc(O)c3)c2)C1 (centres undefined)	69.5%
CCCNS(=O)(=O)Cc1ccc(Br)cc1	-14.1%
COc1ccc(C(O)CN2CC(n3nc(C)cc3C)C2)cc1 (centres undefined)	49.2%
N#CCCN(C(=O)CN1CCCC1C1CCCCC1)c1ccccc1 (centres undefined)	52.2%
Cc1cccc(C(=O)N2CC[C@]3(C[C@H](OCc4ccccn4)CO3)C2)c1	-121%

Structure (SMILES)	INHIBITION
CC(C)c1nnc(CN2CCCC(Cn3cncn3)C2)o1 (centres undefined)	53.1%
Cc1noc(C(C)C)c1C(=O)NCC1CCCN1Cc1ccccc1 (centres undefined)	65.7%
OC1(Cn2ccc3ncccc32)CCN(Cc2cccs2)CC1	4.9%
O=C1CC(c2cccnc2)c2c(sc3c2CCCC3)N1 (centres undefined)	29.8%
N#Cc1ccc(F)c(CN2CCCC2Cn2cccn2)c1 (centres undefined)	-15.1%
COc1ccc(CNCC2CCN(c3ccccc3OC)C2)cc1O (centres undefined)	24.5%
CSc1ccc(CN2C[C@@H]3CC[C@@](O)(c4ccc(C)cn4)[C@@H]3C2)cc1	57.5%
Cc1ccc(CN2CC[C@H]3OCC[C@@H](C(=O)N4CCCCO4)[C@@H]3C2)o1	-9.16%
O=C(Cc1ccccn1)N1CCc2c(O)nc(-c3cnccn3)nc2C1	-157%
COCC1CN(C(=O)Cc2ccccn2)Cc2ncnn2C1 (centres undefined)	-70.5%
CCC(CC)C(=O)N1CCC2(CC1)c1ccccc1[C@@H](OC)[C@@H]2O	-1.77%
CCCn1c(NCCc2ccccc2)nc2c(C)nn(C)c2c1=O	-42.9%
Cc1ccc(CN2CCCC3(COCCN(Cc4c[nH]nn4)C3)C2)s1 (centres undefined)	37.3%
Cc1nccc(-c2cccc(-c3ccn(CC4CCNC4)n3)c2)n1 (centres undefined)	-137%
Cc1cc(C(F)(F)F)nc(CNC(=O)CCn2cccn2)n1	-223%
CN(C(=O)NCc1ccncc1)C1CCN(c2ccccc2)C1=O (centres undefined)	-128%
CC(C)CS(=O)(=O)Nc1ccc2c(c1)OCC(C)(C)C(=O)N2C	-28.6%
CSCCCN1CCN(c2ccc(Cl)cn2)CC1	30.7%
CC(C)N1CCC2(CC1)CC(CC(N)=O)c1ccc(F)cc12 (centres undefined)	-12.3%
COc1cn(CC(N)=O)c(CSc2nccc(C)n2)cc1=O	-34.1%
CN1C(=O)CC(c2ccccc2)C12CCN(CC1CCOCC1)CC2 (centres undefined)	36.1%
Cc1nn(C)c(N(C)C)c1CNCc1ccc2c(c1)OCO2	35.3%
Cc1c[nH]nc1C1CCCN1Cc1nccn1C (centres undefined)	57.3%

Structure (SMILES)	INHIBITION
CCN(CC)CC1CN(Cc2ccco2)Cc2nccn2C1 (centres undefined)	-52.4%
CCCN1CCC(CNC(=O)C2(c3cc(C)cc(C)c3)CCC2)C1 (centres undefined)	41.6%
CCN1CCOCC12CCN(c1nccs1)CC2	-144%
CSC(C)C(=O)N(C)CCCc1cc(-c2ccccc2)no1 (centres undefined)	-25.3%
c1ccc(Oc2ccc(CNCC3CNc4ccnn4C3)cn2)cc1 (centres undefined)	-12.8%
COCC(=O)N1C[C@H]2CCC[C@@]2(COC)C1	-47.2%
O=S(=O)(Nc1ccc(Oc2ccc3c(c2)OCO3)cc1)N1CCCCC1	-59.9%
Cc1noc(C(C)C)c1C(=O)NCCCN1CCCCCC1=O	-62.4%
NCc1ccc(OC(F)F)cc1OC(F)F	-38.5%
Cc1cccc(CNC2CCCc3c2cnn3Cc2ccccc2)c1 (centres undefined)	65.9%
CCCS(=O)(=O)N1C[C@@H]2CN(Cc3cnn(C)c3)CCO[C@@H]2C1	-67.3%
O=C1CC2(CCCNC2)C(=O)N1Cc1ccc(Cl)cc1 (centres undefined)	51.8%
Cc1nc(CN2CCCCC2Cn2cncn2)nc2ccccc12 (centres undefined)	-50.6%
O=C(Cn1cc(I)cn1)N1CCCCCC1	-34.7%
Cc1cc(C)n(CC2CCCN2Cc2ncc(C(C)(C)C)o2)n1 (centres undefined)	-80.1%
Cc1cc(CN2CCCC2Cn2cncn2)no1 (centres undefined)	-174%
CC(=O)Nc1ccc(CN2CCCC(c3cc4ncccc4[nH]3)C2)cc1 (centres undefined)	42.3%
Cc1nccn1CCC1CCCCN1Cc1ccc2c(c1)OCCO2 (centres undefined)	46.4%
CCOc1nn(CC)cc1-c1nnc(SCc2ccccn2)n1C	-121%
COc1ccc(F)c(CN2CC(=O)N(c3ccccc3C)CC2C)c1 (centres undefined)	9.59%
c1cnc2c(c1)cc([C@H]1CCCO1)n2CCN1CCCC1	21.4%
OC(CNc1nc(C2CCCC2)nc2c1CCNCC2)C(F)(F)F (centres undefined)	64.6%
CCN(CC1CCOC1)S(=O)(=O)Cc1cc(Cl)ccc1OC (centres undefined)	59.1%
